We go through 38 molecules from PubChem BioAssay (NCI).

The panel holds about 83,000 compounds, 20% with a hit somewhere; the sample as a whole holds those more often.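 48-hour exposure, single concentration, 96-well plates; percent growth endpoint where 0 means no net growth. Active: below 10.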 Unmarked numbers belong to inactive results. Active and inactive are the calls of the source.

The first assay deals with BT-549 breast. Description: NCI-60 one-dose screen, 48 h (100 = growth as untreated, 0 = no growth, -100 = all killed). Particulars: 10 µM unless noted.
Consider `COc1ccc(-c2cc3c(C)nc(N)nc3n(C3CCC(OCCO)CC3)c2=O)cn1` (stereo not given), for which the growth is -18.1% (active).

As for `Cc1c(Cn2c(C)nc3c(C(=O)O)cc(N4CCOCC4)cc32)cccc1C(F)(F)F`, the growth is 70.9%.

Take `Cc1nc2ccc(-n3ncc(C(=O)c4cc5ccccc5[nH]4)c3N)cc2[nH]1`: the growth was 54%.

`Cc1cn(-c2cc(NC(=O)c3ccc(C)c(Nc4nccc(-c5cnccn5)n4)c3)cc(C(F)(F)F)c2)cn1`: the growth was 98.8%.

For `C=CC(=O)N1CCC[C@H](n2c(=O)n(-c3ccc(Oc4ccccc4)cc3)c3c(N)ncnc32)C1`, the growth was 91.9%.

For the molecule `CC(C)OP(=O)(CCC(=O)c1c[nH]c2ccccc12)OC(C)C`, the growth was 117%.

Regarding `O=C1/C(=C\c2cccc(OCCCCCOc3ccc(Cl)cc3)c2)N=C2SCCCN12`, the growth is 57.4%.

For the molecule `COC(=O)CCCNc1c(-c2c(O)c(O)cc3c(O)c(-c4c(C)cc5c(-c6nc7ccccn7c6NCCCC(=O)OC)c(O)c(O)cc5c4O)c(C)cc23)nc2ccccn12`, the growth was 16%.

As for `Cc1nn(-c2nc3ccccc3[nH]2)c2c1C(c1ccc(OCc3ccc(F)cc3)cc1)CC(=O)N2` (stereo not given), the growth is 58.4%.

As to `CCCC(=O)OCC1OC(n2cnc3c(=S)nc(N)[nH]c32)C(OC(=O)CCC)C1OC(=O)CCC` (stereo not given), the growth is 34.2%.

For the molecule `CNC(=O)c1cccc2cc(Oc3ccnc4cc(OCC5(N)CC5)c(OC)cc34)ccc12`, the growth is 59.7%.

For the molecule `O=C(Nc1ccc(Nc2ncnc3sc4c(c23)CCOC4)cc1)Nc1ccc(Cl)c(C(F)(F)F)c1`, the growth is 89.1%.

For the molecule `O=C1CC(c2ccc3c(c2)OCO3)c2ncn(-c3ccc(Cl)cc3)c2N1` (stereo not given), the growth was 57.5%.

On to `Cc1ccc(N=C2CSc3nnc(-c4csc5c4CCCC5)n3N2)cc1`, for which the growth was 31.3%.

With `CCc1ccc(/C=C/c2ccc(O)c3ncccc23)[n+](C)c1`, the growth is 65.9%.

Regarding `CS(=O)(=O)CCNCc1ccc(-c2ccc3ncnc(Nc4ccc(OCc5cccc(F)c5)c(Cl)c4)c3c2)o1`, the growth is 8.25% (active).

Consider `COc1ccc(Nc2ncccc2NC(=O)c2cn(Cc3cccc(Oc4ccccc4)c3)nn2)cc1`, for which the growth was 93.6%.

Turning to `COc1cc2c(Oc3ccc(NC(=O)C4(C(=O)Nc5ccc(F)cc5)CC4)cc3F)ccnc2cc1OCCCN1CCOCC1`, the growth was 17.8%.

For the molecule `Cc1cnc(Nc2ccc(OCCN3CCCC3)cc2)nc1Nc1cccc(S(=O)(=O)NC(C)(C)C)c1`, the growth was -0.344% (active).

With `N#CC(C#N)=NO`, the growth is 103%.

With `Cc1sc2c(c1C)c(=O)nc1c(-c3nc(-c4ccccc4)cs3)n[nH]n12`, the growth was 110%.

Turning to `C=CC(=O)N1CCC(Oc2cc3c(Nc4ccc(Cl)c(Cl)c4F)ncnc3cc2OC)CC1`, the growth was 8.14% (active).

Take `Cc1cn(-c2cc(NC(=O)c3ccc(C)c(Nc4nccc(-c5cccnc5)n4)c3)cc(C(F)(F)F)c2)cn1`: the growth is 24.2%.

On to `Cc1cccc(Cl)c1NC(=O)c1cnc(Nc2cc(N3CCOCC3)cc(S(C)(=O)=O)c2)s1`, for which the growth is 66.7%.

As to `COc1cc(C2CC(c3ccc(Cl)cc3)=NN2c2ccc(Cl)cc2)cc(OC)c1OC` (stereo not given), the growth is 95.6%.

On to `CCc1cc2c(c3ccc(C(=O)CBr)cc13)CCCC2`, for which the growth was 80.3%.

Consider `CC(N)C(Cc1ccc(Cl)cc1)c1ccc(Cl)cc1` (stereo not given), for which the growth was 77.6%.

Consider `C=CC(=O)Nc1cccc(Oc2nc(Nc3ccc(N4CCN(C)CC4)cc3)nc3ccsc23)c1`, for which the growth is -37.5% (active).

On to `O=C(c1c(F)ccc(NS(=O)(=O)N2CC[C@@H](F)C2)c1F)c1c[nH]c2ncc(-c3cnc(C4CC4)nc3)cc12`, for which the growth was 61.6%.

As to `CCN(CCN(C)C)C(=O)CNCc1cc(C(N)=O)ccn1`, the growth is 102%.

Consider `CCc1cc2c(cc1N1CCC(N3CCOCC3)CC1)C(C)(C)c1[nH]c3cc(C#N)ccc3c1C2=O`, for which the growth was -19.3% (active).

Consider `O=C(Cc1ccc(-c2ccc(OCCN3CCOCC3)cc2)cn1)NCc1ccccc1`, for which the growth is 3.61% (active).

Take `c1cn2cc(-c3ccc4cn[nH]c4c3)nc(Nc3ccc(N4CCOCC4)cc3)c2n1`: the growth is 66.2%.

`N#CCNC(=O)c1ccc(-c2ccnc(Nc3ccc(N4CCOCC4)cc3)n2)cc1`: the growth is 10.8%.

Turning to `Cc1cccc(Cl)c1NC(=O)c1cnc(Nc2cc(N3CCOCC3)cc(N3CCOCC3)c2)s1`, the growth was 56.3%.

Take `Cc1cc(Nc2cc(N3CCN(C)CC3)nc(/C=C/c3ccccc3)n2)n[nH]1`: the growth is 8.9% (active).

As for `Cc1cc(N(CCNc2ccnc3cc(Cl)ccc23)Cc2cccs2)nc(Cl)n1`, the growth is -55.4% (active).

With `NC(=O)c1n[nH]n2c1nc(=O)c1c3c(sc12)CCCC3`, the growth is 98.3%.

The next assay concerns MDA-MB-435 melanoma. The assay is described as above. Particulars: 10 µM unless noted.
Regarding `Cc1cn(-c2cc(NC(=O)c3ccc(C)c(Nc4nccc(-c5cnccn5)n4)c3)cc(C(F)(F)F)c2)cn1`, the growth was 23.2%.

`CCCC(=O)OCC1OC(n2cnc3c(=S)nc(N)[nH]c32)C(OC(=O)CCC)C1OC(=O)CCC` (stereo not given): the growth was 36.3%.

On to `COc1cc2c(Oc3ccc(NC(=O)C4(C(=O)Nc5ccc(F)cc5)CC4)cc3F)ccnc2cc1OCCCN1CCOCC1`, for which the growth is -75.1% (active).

Consider `Cc1cccc(Cl)c1NC(=O)c1cnc(Nc2cc(N3CCOCC3)cc(S(C)(=O)=O)c2)s1`, for which the growth is 69.9%.

`COc1cc(C2CC(c3ccc(Cl)cc3)=NN2c2ccc(Cl)cc2)cc(OC)c1OC` (stereo not given): the growth is 93.3%.

As for `CCc1cc2c(c3ccc(C(=O)CBr)cc13)CCCC2`, the growth was 107%.

Turning to `C=CC(=O)Nc1cccc(Oc2nc(Nc3ccc(N4CCN(C)CC4)cc3)nc3ccsc23)c1`, the growth was -93.3% (active).

Regarding `O=C(c1c(F)ccc(NS(=O)(=O)N2CC[C@@H](F)C2)c1F)c1c[nH]c2ncc(-c3cnc(C4CC4)nc3)cc12`, the growth was 16.8%.

For `CCN(CCN(C)C)C(=O)CNCc1cc(C(N)=O)ccn1`, the growth was 110%.

Take `c1cn2cc(-c3ccc4cn[nH]c4c3)nc(Nc3ccc(N4CCOCC4)cc3)c2n1`: the growth is 76.8%.

Regarding `N#CCNC(=O)c1ccc(-c2ccnc(Nc3ccc(N4CCOCC4)cc3)n2)cc1`, the growth is 42.5%.

Turning to `Cc1cccc(Cl)c1NC(=O)c1cnc(Nc2cc(N3CCOCC3)cc(N3CCOCC3)c2)s1`, the growth is 10.3%.
